Assay results as given in PubChem BioAssay (EPA / NIEHS).
Calls of active or inactive are those of the source. Rule for the calls: active = hit-call score of the fitted dose curve at least 0.9, where 1 is the maximum; inactive = score below 0.9.

Key:
[1] = ATG_NFI_CIS: Attagene CIS-FACTORIAL HepG2 Assay for human Nuclear Factor I (NFI) (AID 2282989); details: HepG2 cis-regulatory reporter, NFI response element transcription; actives raise or lower the signal
How it was run: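 After transient transfection of HepG2 with cis-promoter reporter constructs and 24 h dosing, RNA is reverse-transcribed, amplified, 6-FAM end-labelled and HpaI-digested before capillary analysis. Bidirectional curve fitting against DMSO.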

[2] = ATG_NF_kB_CIS: Attagene CIS-FACTORIAL HepG2 Assay for human Nuclear Factor Kappa B (NF-kB) (AID 2282991); details: HepG2 Attagene cis-factorial NF-kB reporter mRNA; actives raise or lower the signal
How it was run: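 Measures mRNA induction of an NF-kB-responsive cis-element reporter in HepG2 cells transfected with multiple reporter units, sampled 24 h post-dosing; quantified by fluorescence after RT-PCR and capillary electrophoresis, fitted for activation or inhibition against DMSO.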

[3] = ATG_NRF2_ARE_CIS: Attagene CIS-FACTORIAL HepG2 Assay for human Nuclear Factor Erythroid 2 Related Factor 2 (NFR2) response to Antioxidant Response Elements (ARE) (AID 2282992); details: HepG2 Attagene ARE/NRF2 reporter, transcription factor activity; actives raise or lower the signal
How it was run: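 Multiplexed reporter mRNA profiling in HepG2 after a 24 h chemical exposure. Curves fitted in both directions relative to DMSO negative control.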

[4] = ATG_Oct_MLP_CIS: Attagene CIS-FACTORIAL HepG2 Assay for human Octamer-Binding Transcription Factor (Oct) (AID 2282993); details: HepG2 Attagene cis-factorial Oct reporter, mRNA; actives raise or lower the signal
How it was run: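 Cells of the HepG2 line express promoter-controlled reporter sequences whose mRNA levels, after 24 h treatment, are measured by RT-PCR and capillary electrophoresis. Increases and decreases are scored relative to DMSO.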

[5] = biological target: Cellular tumor antigen p53 (Homo sapiens) (UniProt P04637); test: ATG_p53_CIS: Attagene CIS-FACTORIAL HepG2 Assay for human p53 Transcription Factor (AID 2282994); details: HepG2 p53 cis-element reporter, Attagene mRNA; actives raise or lower the signal
How it was run: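 Multiplexed reporter mRNA assay in human HepG2 liver cells; cis-regulated units report endogenous factor activity. Values come from bidirectional curve fitting against DMSO negative control after 24 h treatment.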

[6] = BSK_3C_TissueFactor: BioMAP Diversity Plus: 3C Assay for Tissue Factor Biomarker Activity (AID 2282997); details: BioMAP 3C HUVEC, tissue factor biomarker readout; actives raise or lower the signal
How it was run: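 Human vascular primary cells (umbilical vein endothelium) received test chemical; Tissue Factor was determined by ELISA at 24 h, and both gain and loss of signal versus DMSO were fitted.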

[7] = BSK_3C_uPAR: BioMAP Diversity Plus: 3C Assay for Urokinase-type plasminogen activator receptor (uPAR) Biomarker Activity (AID 2282998); details: BioMAP 3C HUVEC, uPAR biomarker ELISA; actives raise or lower the signal
How it was run: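 Endothelial primary cells of human umbilical vein origin received test chemical; 24 h later uPAR was assayed by ELISA. Fitting was bidirectional, DMSO as negative control.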

[8] = BSK_3C_VCAM1: BioMAP Diversity Plus: 3C Assay for Vascular cell adhesion molecule 1 (VCAM1) Biomarker Activity (AID 2282999); details: BioMAP 3C HUVEC, VCAM1 ELISA, cytokine-stimulated; actives raise or lower the signal
How it was run: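 Human umbilical vein endothelial cells (3C system), biomarker read by ELISA 24 h after dosing; bidirectional fit against DMSO baseline. Cytotoxicity tracked by SRB total-protein staining in parallel cultures at biomarker time.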

[9] = BSK_4H_Eotaxin3: BioMAP Diversity Plus: 4H Assay for Eotaxin 3 Biomarker Activity (AID 2283000); details: primary human endothelial cells (HUVEC); actives raise or lower the signal
How it was run: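 Readout is Eotaxin-3 (CCL26) level by ELISA in primary human umbilical vein endothelial cells harvested 24 h after chemical exposure; activity fitted in both directions against DMSO control.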

[10] = biological target: Myc proto-oncogene protein (Homo sapiens) (UniProt P01106); test: ATG_Myc_CIS: Attagene CIS-FACTORIAL HepG2 Assay for human Myelocytomatosis (Myc) Proto-Oncogene Transcription Factor (AID 2282990); details: HepG2, Attagene cis-reporter transcription factor activity; actives raise or lower the signal
How it was run: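 Transiently transfected HepG2 cells bearing cis-promoter reporter units for endogenous transcription factors; 24 h exposure. Reporter mRNA measured by RT-PCR, 6-FAM primer extension, HpaI cut and capillary electrophoresis; bidirectional fit relative to DMSO.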

Measured: AC50

Chain of Myc proto-oncogene protein (Homo sapiens) (P01106 whole entry, looked up): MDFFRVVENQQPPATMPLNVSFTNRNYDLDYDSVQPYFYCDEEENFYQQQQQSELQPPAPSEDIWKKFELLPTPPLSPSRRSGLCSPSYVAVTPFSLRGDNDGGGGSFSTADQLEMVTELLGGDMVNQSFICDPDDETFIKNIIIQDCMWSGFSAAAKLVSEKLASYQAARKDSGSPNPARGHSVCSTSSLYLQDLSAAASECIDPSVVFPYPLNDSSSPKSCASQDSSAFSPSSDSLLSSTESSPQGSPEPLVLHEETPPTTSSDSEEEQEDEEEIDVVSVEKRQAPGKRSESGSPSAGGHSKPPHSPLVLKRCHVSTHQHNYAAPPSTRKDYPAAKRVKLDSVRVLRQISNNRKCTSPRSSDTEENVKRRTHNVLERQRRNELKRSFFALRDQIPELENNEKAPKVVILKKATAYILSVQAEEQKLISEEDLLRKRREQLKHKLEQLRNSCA
Chain of Cellular tumor antigen p53 (Homo sapiens) (P04637 whole entry, looked up): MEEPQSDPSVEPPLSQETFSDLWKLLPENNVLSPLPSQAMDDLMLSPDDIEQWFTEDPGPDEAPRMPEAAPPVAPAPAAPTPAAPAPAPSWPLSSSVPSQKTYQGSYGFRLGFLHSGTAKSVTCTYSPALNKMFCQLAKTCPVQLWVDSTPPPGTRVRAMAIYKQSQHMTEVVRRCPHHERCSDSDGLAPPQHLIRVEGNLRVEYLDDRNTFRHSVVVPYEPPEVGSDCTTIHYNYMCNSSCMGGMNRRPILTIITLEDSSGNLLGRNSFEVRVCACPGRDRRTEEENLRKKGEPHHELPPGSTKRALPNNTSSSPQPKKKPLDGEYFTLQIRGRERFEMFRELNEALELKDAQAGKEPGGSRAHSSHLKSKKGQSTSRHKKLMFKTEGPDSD

Brc1ccc(Br)c(Br)c1
inactive: [1] | [2] | [3] | [4] | [5]

ON=C1CCCCC1
inactive: [1] | [3] | [4] | [5]

O=Cc1ccccc1S(=O)(=O)O
inactive: [1] | [3] | [4]

ClC(c1ccccc1)(c1ccccc1)c1ccccc1
inactive: [1] | [2] | [4] | [5]

CC1(C)O[C@@H]2C[C@H]3[C@@H]4CCC5=CC(=O)C=C[C@]5(C)[C@@]4(F)[C@@H](O)C[C@]3(C)[C@]2(C(=O)CO)O1
inactive: [1] | [3] | [4] | [5]

CCCCC(CC)COC(C)=O (stereo not drawn)
inactive: [1] | [2] | [3] | [4]

CCCC(C)=O
inactive: [1] | [2] | [3] | [4] | [5]

C=CC(=O)OCCC#N
active: [3] 25.9 µM | [4] 44.1 µM | [5] 164 µM
inactive: [1]

CSCCC=O
not listed: [10]
inactive: all other assays above

Cc1c(OCC(F)(F)F)ccnc1CS(=O)c1nc2ccccc2[nH]1 (stereo not drawn)
active: [3] 49.1 µM
inactive: [1] | [2] | [4] | [5]

Nc1ccccc1[N+](=O)[O-]
inactive: [1] | [3] | [4] | [5]

O=c1[nH]c(=O)c2cn[nH]c2[nH]1
inactive: [1] | [3] | [4] | [5]

CCc1ncc(C)[nH]1
inactive: [1] | [3] | [4] | [5]

O=C(O)c1cccnc1C(=O)O
inactive: [1] | [2] | [3] | [4] | [5]

O=C1OC(=O)c2c(Cl)c(Cl)c(Cl)c(Cl)c21
inactive: [1] | [3] | [4] | [5]

COc1ccc(COC(C)=O)cc1
inactive: [1] | [2] | [3] | [4]

O=CCc1ccccc1
inactive: [1] | [2] | [3] | [4] | [5]

O=C(Nc1ccc2c(O)c(N=Nc3ccc(N=Nc4ccc(S(=O)(=O)O)cc4)cc3)c(S(=O)(=O)O)cc2c1)c1ccccc1
not listed: [2] | [10]
inactive: all other assays above

O=C1NC2NC(=O)NC2N1 (stereo not drawn)
active: [4] 0.167 µM
inactive: [1] | [2] | [3]

CC(=O)CC(=O)Nc1ccccc1
inactive: [1] | [2] | [3] | [4]

CCCOCCO
inactive: [1] | [3] | [4] | [5]

CCCC(=O)OC(C)(C)Cc1ccccc1
inactive: [1] | [2] | [4] | [5]
active: [3] 145 µM

CCCCN(CCCC)C(=O)N(CCCC)CCCC
inactive: [4]
active: [1] 60.3 µM | [2] 52.8 µM | [3] 61.6 µM | [5] 33.4 µM | [6] 6.23 µM | [7] 10.7 µM | [8] 8.82 µM | [9] 9.73 µM

CN(C)c1cccc(O)c1
inactive: [10] | [2] | [3] | [4]

CS(=O)(=O)c1ccc(C2=C(c3ccccc3)C(=O)OC2)cc1
not listed: [10]
inactive: all other assays above

C/C=C(\C)C(=O)OCCc1ccccc1
inactive: [1] | [10] | [4] | [5]

COc1ccccc1[N+](=O)[O-]
inactive: [1] | [3] | [4] | [5]

CCCCCCCCCCCCCCN(CCO)CCO
active: [1] 17.2 µM | [3] 11.1 µM
inactive: [2] | [4]

Cc1cc(CCC(=O)OCCOCCOCCOC(=O)CCc2cc(C)c(O)c(C(C)(C)C)c2)cc(C(C)(C)C)c1O
active: [3] 23.4 µM | [7] 17.8 µM
not listed: [10]
inactive: all other assays above

[O-]n1ccccc1=S.[O-]n1ccccc1=S.[Zn+2]
inactive: [10] | [3] | [4] | [5]
active: [2] 0.999 µM

CCN(CCN)c1cccc(C)c1
inactive: [10] | [3] | [4] | [5]

CCO/C=C1\N=C(c2ccccc2)OC1=O
inactive: [10] | [3] | [4] | [5]

CC(O)C1CCCCC1 (stereo not drawn)
inactive: [10] | [3] | [4]

CCC1(c2ccccc2)C(=O)NCNC1=O
inactive: [10] | [2] | [3] | [4] | [5]

Cc1ccc2c(c1)C(=O)OC2=O
inactive: [10] | [3] | [4] | [5]

OCC#CCO
inactive: [10] | [2] | [4] | [5]

C=C1CC[C@H](O)C/C1=C/C=C1\CCC[C@]2(C)[C@@H]([C@H](C)/C=C/[C@H](C)C(C)C)CC[C@@H]12
active: [2] 44.5 µM | [3] 27 µM
inactive: [10] | [4] | [5]

CN(C)C(=O)Nc1ccc(Oc2ccc(Cl)cc2)cc1
active: [3] 61.4 µM | [7] 2.32 µM
not listed: [1]
inactive: all other assays above

CC(=O)OCCCc1ccccc1
inactive: [10] | [3] | [4] | [5]

COc1ccccc1N=Nc1c(S(=O)(=O)O)cc2cc(S(=O)(=O)O)cc(NC(C)=O)c2c1O
inactive: [10] | [2] | [3] | [4] | [5]

CCCCCCCCCCCCCC(=O)OCC(O)CO (stereo not drawn)
inactive: [2] | [4] | [5]
active: [3] 112 µM

CCCCCCC(O)CCCCCCCCCCC(=O)O (stereo not drawn)
inactive: [4]
active: [3] 27.3 µM

CC(C=O)Cc1ccc(C(C)(C)C)cc1 (stereo not drawn)
active: [3] 26.4 µM | [6] 31.1 µM | [7] 32.9 µM | [8] 36.4 µM | [9] 36 µM
inactive: [10] | [4] | [5]

CCCCCCCCCCCCN1CCCCCC1=O
inactive: [10] | [2] | [4] | [5]
active: [3] 10.9 µM

COC(=O)c1ccc(OC)cc1
inactive: [2] | [4]

CC(=O)C(C)O (stereo not drawn)
inactive: [10] | [2] | [3] | [4] | [5]

C1=CC2C3C=CC(C3)C2C1 (stereo not drawn)
not listed: [1]
inactive: all other assays above

Nc1ccc2cc(S(=O)(=O)O)cc(O)c2c1N=Nc1ccccc1C(F)(F)F
inactive: [10] | [4]

C=Cc1ccc(C(C)(C)C)cc1
inactive: [10] | [2] | [4]

C[N+](C)(C)CCCCCC[N+](C)(C)C
inactive: [10] | [2] | [3] | [4] | [5]

Nc1ccc(NCCO)c([N+](=O)[O-])c1
inactive: [10] | [4] | [5]
active: [3] 24.1 µM

OCCOCCN1CCN(C2=Nc3ccccc3Sc3ccccc32)CC1
active: [3] 176 µM | [5] 75.8 µM
inactive: [10] | [2] | [4]

Clc1ccc(C(c2ccccc2Cl)C(Cl)Cl)cc1 (stereo not drawn)
active: [2] 100 µM | [3] 52 µM | [4] 26.7 µM
inactive: [10] | [5]

COC(C)(C)CC(C)=O
inactive: [10] | [4] | [5]

BrCc1cccc(Oc2ccccc2)c1
inactive: [10] | [2] | [4]
active: [3] 58.4 µM

CCCCCCCCCCCCCCCC(=O)OC/C=C(C)/C=C/C=C(C)/C=C/C1=C(C)CCCC1(C)C
active: [3] 23.9 µM | [8] 20 µM
not listed: [1] | [2]
inactive: all other assays above

CCCCCc1ccco1
active: [3] 31.9 µM
inactive: [10] | [4] | [5]

c1ccc(CCc2ccccc2)cc1
inactive: [10] | [4] | [5]
active: [3] 149 µM | [6] 14.5 µM | [7] 36.7 µM | [8] 29.8 µM | [9] 30.7 µM

OCc1ccc(Cl)cc1Cl
inactive: [10] | [3] | [4]

CN(C)CCOc1ccc(/C(=C(/CCCl)c2ccccc2)c2ccccc2)cc1
active: [3] 2.47 µM
inactive: [10] | [2] | [4] | [5]

CC(C)(N=C=O)c1cccc(C(C)(C)N=C=O)c1
active: [3] 13 µM
not listed: [1] | [5] | [10]
inactive: all other assays above

CC1C2CC(CC2C2CCCC(O)C2)C1(C)C (stereo not drawn)
inactive: [10] | [2] | [3] | [4] | [5]

CCOc1ccccc1O
inactive: [10] | [2] | [3] | [4] | [5]

COc1cc(CCC(C)=O)ccc1O
inactive: [10] | [2] | [3] | [4] | [5]

C=C(C)CNCC
inactive: [2] | [3] | [4] | [5]

Nc1c(S(=O)(=O)O)cc(Br)c2c1C(=O)c1ccccc1C2=O
active: [3] 73.8 µM
inactive: [10] | [2] | [4]

Cc1ccc(S(N)(=O)=O)cc1
inactive: [10] | [2] | [4] | [5]

C=C(C)C(=O)OCCOCCOCCOC(=O)C(=C)C
not listed: [1] | [5]
inactive: all other assays above
